The list is not random: actives were taken first. Their share in the collection is about 1.1%.
Mtb UGM inh – blocks M. tuberculosis UGM enzyme | P9WIQ1 | purified UGM, fluorescence polarization probe displacement | inhibition, % at 10 µM | 320,000 compounds, 0.06% hits | AID 504406; in the data active = inhibition above about 10%, passing the limit was not always enough; inconclusive = no clear call, values can overlap the other calls
Target sequence (P9WIQ1 whole entry, looked up): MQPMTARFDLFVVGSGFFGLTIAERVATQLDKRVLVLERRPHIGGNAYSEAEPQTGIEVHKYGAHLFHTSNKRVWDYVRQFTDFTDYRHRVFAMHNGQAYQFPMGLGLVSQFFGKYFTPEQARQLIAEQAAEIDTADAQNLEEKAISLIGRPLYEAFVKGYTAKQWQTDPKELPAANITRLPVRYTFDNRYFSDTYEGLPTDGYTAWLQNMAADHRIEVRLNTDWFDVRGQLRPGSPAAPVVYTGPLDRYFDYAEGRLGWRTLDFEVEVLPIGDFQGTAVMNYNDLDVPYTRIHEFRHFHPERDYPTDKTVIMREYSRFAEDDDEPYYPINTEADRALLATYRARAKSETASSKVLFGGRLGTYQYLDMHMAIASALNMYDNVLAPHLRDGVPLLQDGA
Rv3671c inh – inhibits the M. tuberculosis serine protease Rv3671c; P9WHR9; inhibition, % at 5.96 µM; 320,000 compounds, 0.048% hits; in the data active = inhibition above about 38%;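 note: extracellular domain of Rv3671c used as enzyme; 0% = enzyme with DMSO and 100% = no enzyme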
PriA SSB inh – K. pneumoniae PriA-SSBct interaction inhibition; inhibition, % at 33 µM; AlphaScreen SSBct-PriA binding, biotinylated peptide; 430,000 compounds, 0.6% hits; in the data active = inhibition mostly above about 37%, no sharp cut-off; inactive = mostly below about 20%;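 note: plate controls were negative control peptide for no effect and reference peptide for full effect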
RecA intein inh – inhibitors of M. tuberculosis RecA intein splicing | 290,000 compounds, 0.75% hits | P9WHJ3 | inhibition, % (no concentration beside the values) | AID 2221 | cell-free RecA intein splicing, fluorescence; in the data active = inhibition above about 30%; inconclusive = no clear call, values can overlap the other calls;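 note: 0% = vehicle wells and 100% = reference inhibitor control wells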
Mtb betalactam – beta-lactam sensitization of Mtb H37Rv. 330,000 compounds, 0.27% hits. inhibition, % at 25 µM. M. tuberculosis H37Rv growth with meropenem, percent inhibition; call rule not given here;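 note: growth measured after seven days incubation then overnight dye step; 0% = bacteria only wells and 100% = bacteria with antibiotic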
Numbers without * were called inactive; i = inactive; ? = inconclusive; / = no result given; ! = not active in a repeat.

SMILES | Mtb UGM inh | Rv3671c inh | PriA SSB inh | RecA intein inh | Mtb betalactam
Cc1cc(C(=O)N/N=C/c2cccc(OC(=O)c3ccco3)c2)n[nH]1 | 0 | 27 | / | 44* | -5
CC(=NNC(=O)c1cc(C)nc2ccccc12)c1ccccn1 | / | / | 94* | / | /
O=c1[nH]cc(N=Cc2cc([N+](=O)[O-])ccc2O)c(=O)[nH]1 | -1 | -6 | / | 50* | 6
CN1CCCC1CCNC1C2CC3CC(C2)CC1C3 (stereo unspecified) | 3 | -9 | 41* | 2 | -9
COc1ccc(-n2c(N)c(C(=O)NCc3cccs3)c3nc4ccccc4nc32)cc1 | / | / | -42 | / | /
CCc1cc[n+](C2=C([O-])c3ccccc3C(=O)C2=NS(=O)(=O)c2cccs2)cc1 | / | / | 13 | / | /
O=C(CN(c1ccc(F)cc1)S(=O)(=O)c1ccc2c(c1)OCCO2)NCc1cccnc1 | -1 | -1 | 52* | -2 | -6
O=C(NCc1ccccc1-c1ccsc1)c1ccc(S(=O)(=O)N2CCOCC2)cc1 | / | / | 7 | / | /
Cc1ccc2nsnc2c1NS(=O)(=O)c1c(C)ccc2nsnc12 | 2 | -5 | 9 | 36* | -2
O=C(N/N=C/c1ccc(Sc2cccc3cccnc23)o1)c1ccncc1 | / | / | i | / | /
Cc1cc(C)nc(SCCCn2c(N3CCC(C(N)=O)CC3)nc3c2c(=O)[nH]c(=O)n3C)n1 | / | / | 4 | / | /
Cc1ccccc1C(=O)Nc1ccc2c(c1)N(C)C(=O)C(C)(C)CO2 | / | / | 17 | / | /
CCCN(CCC)c1ccc(C(=S)N2CCN(C(=S)Nc3ccccc3)CC2)cc1 | / | / | -2 | / | /
O=C(NCC[C@H](O)C1CCOCC1)c1ccccc1C(F)(F)F | / | / | -3 | / | /
CCN1C=CC=C/C1=C(/C#N)c1nc(-c2ccccc2)cs1 | / | / | 108* | / | /
O=C(NN=Cc1ccccc1OC(=O)c1ccc2c(c1)OCO2)c1ccccc1 | / | / | -10 | / | /
COC(=O)CCN(C(=O)c1ccc(N2CCCCC2)c([N+](=O)[O-])c1)c1ccccn1 | -1 | 0 | 17 | 0 | 0
O=C(NCCN1CCOCC1)c1ccc(Cl)c(S(=O)(=O)N2CCCC2)c1 | -4 | -13 | 39* | -2 | -1
Cc1ccc(C(=O)NC(C#N)=C(Cl)Cl)cc1 | / | / | -5 | 33* | /
Cc1ccc(NC(=S)NN=Cc2ccc([N+](=O)[O-])s2)cc1 | / | / | 62* | / | /
O=C(CN1C(=O)/C(=C2/SC(=S)N(CCS(=O)(=O)O)C2=O)c2ccccc21)Nc1cccc(C(F)(F)F)c1 | 0 | -6 | -3 | / | 5
COc1ccc(N2C(=O)/C(=C\c3ccco3)N=C2SCC(=O)NC(C)(C)C)cc1Cl | / | 0 | -1 | 38* | -6
O=C(Cc1cccs1)Nc1nc(CN2CCc3ccccc3C2)cs1 | / | / | -3 | / | /
O=C(CCC(=O)Nc1ccccc1)NN=C/C=C/c1ccccc1 | / | / | 7 | / | /
O=C(O)c1cc2c(s1)CCCC2 | 0 | 2 | -1 | / | -11
SMILES | Mtb UGM inh | Rv3671c inh | PriA SSB inh | RecA intein inh | Mtb betalactam
COc1ccc(CC2(C)OC(c3ccc([N+](=O)[O-])cc3)=NN2C(C)=O)cc1 (stereo unspecified) | -4 | -20 | 45* | 8 | 3
COC(C)(CNC(=O)NCc1cccs1)c1ccccc1F (stereo unspecified) | / | / | -6 | / | /
COc1ccccc1Nc1ccc(C(=O)O)cc1[N+](=O)[O-] | 0 | 0 | 12 | 9 | 8
CC1=NN(c2ccc(C)cc2C)C(=O)C1C(c1ccccc1O)C1C(=O)N(c2ccc(C)cc2C)N=C1C (stereo unspecified) | 4 | -165 | 13 | 78* | -1
CCOCCCn1c(=NC(=O)c2cccs2)c(C#N)cc2c(=O)n3ccccc3nc21 | 16* | 2 | -15 | -166 | -10
O=C(NCCCn1nc(-c2ccccc2)ccc1=O)Nc1ccccc1C(F)(F)F | / | / | -2 | / | /
CC(=NO)c1ccc(Oc2cnccn2)cc1 | / | / | -6 | / | /
COCCc1nnc(NC(=O)C2CC2)o1 | / | / | -13 | / | /
S=C(Nc1ccc(Nc2ccccc2)cc1)Nc1ccccn1 | 4 | 8 | -2 | 1 | -6
Cc1csc(N2CCCC2c2nc3cc(C(F)(F)F)ccc3n2CCOCCO)n1 (stereo unspecified) | -2 | -4 | 48* | -1 | 0
CCCN1CCCc2cc(CCNS(=O)(=O)c3ccc4c(c3)OCCO4)ccc21 | / | / | 67* | / | /
Cc1c(C(=O)N(Cc2ccc(N(C)C)cc2)CC2CCCO2)oc2ccccc12 (stereo unspecified) | -2 | -3 | 57* | 9 | 9
O=C(NCc1nc2ccccc2[nH]1)c1ccc(Cl)cc1Cl | / | / | 10 | / | /
CCCN1CCCc2cc(CCNS(=O)(=O)c3ccc(F)c(Cl)c3)ccc21 | / | / | 47* | / | /
CN1/C(=C\C=NO)C(C)(C)c2ccccc21 | / | / | -5 | / | /
CC1N(C)c2cccc3cccc(c23)N1C | 2 | -24 | 45* | 0 | -6
CC(C)CS(=O)(=O)C1=NN2C(=N)/C(=C\c3ccc(OC(=O)c4ccco4)cc3)C(=O)N=C2S1 | -2 | -10 | -7 | 40* | 98
CC1Cc2ccccc2N1C(=O)c1ccc(N2CCCC2)c([N+](=O)[O-])c1 (stereo unspecified) | 2 | -9 | 46* | 11 | -6
COc1cccc(CNc2ccc3[nH]c(=O)[nH]c3c2)c1OCc1ccccc1Cl | 2 | 8 | 79* | 11 | 11
COc1ccc(C(=O)CN2CCN(CCN3C(=O)c4cccc5cccc(c45)C3=O)CC2)cc1 | 2 | -3 | 62*! | 4 | 36
COc1ccc(NC(=S)c2ccc3ccccc3n2)cc1 | 0 | -11 | 44* | 4 | 61
CC(=O)N(C)C1=C(N2CCOCC2)C(=O)c2ccccc2C1=O | -2 | -31 | 11 | 32* | 64
COC(=O)c1cc(NS(=O)(=O)c2ccc(N3CCCCC3)c([N+](=O)[O-])c2)cc(C(=O)OC)c1 | 3 | -31 | 28 | 5 | 2
Nc1ccc2nc3c(=O)n(CCc4ccccc4)c(=O)[nH]c3nc2c1 | ? | -24 | -8 | -189 | -5
O=C(Nc1ccccc1)c1sccc1Oc1ccc([N+](=O)[O-])cc1F | 0 | 7 | 44* | 17 | -8
Cc1nn(-c2ccccc2C(=O)O)c(=O)c2ccccc12 | 2 | -1 | 4 | -2 | 1
CC1(OC(=O)c2cnc3ccccc3n2)C(=O)C=C2C=C(C3CC3)OC=C2C1=O (stereo unspecified) | 5 | 38* | / | -11 | 1
Nc1ccc(-c2c3ccc(=O)cc-3oc3cc(O)ccc23)cc1C(=O)O | 45* | 9 | -3 | -32 | 4
CN(C)c1ccc(/C=C/C=C/c2sc3ccccc3[n+]2C)cc1 | 2 | -29 | 40* | 1 | -6

Bioassay records: PubChem BioAssay, several laboratories
